# Compounds with a hit are over-represented: about 9.4% of the library has one in this group of screens.
# ELG1 DNA repair = blocks ELG1-dependent DNA repair in HEK293T cells; 330,000 tested, 2.3% active; HEK293T ELG1-luciferase reporter, luminescence, 16 h; DNA damage induced by 5-fluorouridine; Potency, µM (highest dose often 46.1 µM), inactives show at the highest dose activity change, negative = inhibition, hits mostly inhibitors; further: on the % scale 0 is the no-effect control and ±100 the full control effect; nearly all actives have a fitted effect of over 55% in size
#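 Quantitative HTS, concentration-response format. 2,000 cells/well co-treated with 5-fluorouridine and compound, 16 hr in 5% CO2 at 37 °C; ONE-Glo luminescence read after 30 min.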
# Rab9 prom act = activators of Rab9 promoter | Huh7 Rab9 promoter-luciferase reporter, luminescence, 24 h | Potency, µM (doses to about 9.22 µM), for the others: top-dose activation, negative = inhibition, actives largely listed as activators | 320,000 tested, 2.8% active; further: % of control where 0% means no effect; nearly all actives have a fitted effect of over 60% in size
#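 Huh7 cells stably carrying Rab9 promoter–luciferase reporter, plated 1500 cells/well, compound added after 2 h and incubated 24 h at 37 °C; luciferase luminescence then read after 10 min with detection reagent.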
# NPC1 promoter act = NPC1 promoter activation | Huh7 NPC1 promoter luciferase reporter, 24 h | 320,000 tested, 2.4% active | Potency, µM (series often up to 9.22 µM), for inactives: at the highest dose activation, hits mostly activators; further: % of control where 0% means no effect; nearly all actives have a fitted effect of over 60% in size
#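 Compounds in DMSO were transferred onto Huh7 NPC1-luciferase reporter cells pre-incubated 2 h; after 24 h at 37 °C, Amplite reagent was dispensed and luminescence recorded 10 min later.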
# ELG1 genotoxic = genotoxicity induction in ELG1-luciferase HEK293T cells; Potency, µM (doses to about 46 µM), without a hit: at the highest dose activity change, positive = activation, most hits filed as activators; AID 504466; 330,000 tested, 1.3% active; HEK293T ELG1-luciferase reporter, luminescence, 16 h; further: % of control where 0% means no effect; nearly all actives have a fitted effect of over 60% in size
#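 After overnight (16 hr) compound treatment at 37 °C, ELG1-luciferase HEK293T cells were lysed with ONE-Glo; luminescence quantified 30 min later at room temperature.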
# SMN2 splice up = SMN2 splice variant enhancement; 210,000 tested, 2.8% active; HEK293 SMN2-luciferase splicing reporter, luminescence, 30-36 h; Potency, µM (titrated, usually from 46.1 µM), for the others: at the highest dose activity change, positive = activation, usual class: activators; further: % of control where 0% means no effect; nearly all actives have a fitted effect of over 55% in size
#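 HEK293 cells carry an SMN2 […]–luciferase reporter in which exon 7 inclusion puts luciferase in frame. Cells were plated 10-12 h before compound addition, then incubated 30-36 h at 37C. ONE-Glo luminescence was read; sodium butyrate at 4.5 mM final served as control.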
# FLuc counter = counter-screen for miR-21 project: firefly luciferase inhibitors or activators; P08659; 360,000 tested, 6.9% active; AID 588342; purified FLuc, Km substrates, luminescence inhibition; Potency, µM (doses to about 57.5 µM), for inactives: at the top dose activity change, negative = inhibition, usual class: inhibitors;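 further: plate controls were vehicle for no effect and reference inhibitor for full effect; nearly all actives have a fitted effect of over 55% in size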
# Target sequence (P08659 whole entry, looked up): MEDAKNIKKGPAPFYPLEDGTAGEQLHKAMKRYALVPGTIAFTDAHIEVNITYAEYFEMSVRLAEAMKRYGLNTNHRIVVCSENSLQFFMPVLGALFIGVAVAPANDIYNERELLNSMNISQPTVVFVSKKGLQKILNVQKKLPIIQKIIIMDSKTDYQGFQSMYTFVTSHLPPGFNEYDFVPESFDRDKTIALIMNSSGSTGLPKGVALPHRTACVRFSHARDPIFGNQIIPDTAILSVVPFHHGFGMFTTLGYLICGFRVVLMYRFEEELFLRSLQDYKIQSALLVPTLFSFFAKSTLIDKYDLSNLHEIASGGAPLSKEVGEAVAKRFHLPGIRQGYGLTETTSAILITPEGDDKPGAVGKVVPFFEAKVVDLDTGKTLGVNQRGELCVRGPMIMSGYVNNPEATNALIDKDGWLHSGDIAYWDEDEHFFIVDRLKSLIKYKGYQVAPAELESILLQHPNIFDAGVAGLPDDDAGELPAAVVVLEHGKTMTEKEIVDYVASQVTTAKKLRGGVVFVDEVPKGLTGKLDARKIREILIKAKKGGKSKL
#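 Purified P. pyralis luciferase (10nM final) with 10uM D-luciferin and 10uM ATP (Km levels) in 50mM Tris acetate pH 7.5, 10mM Mg acetate, 0.01% Tween-20, 0.05% BSA; qHTS 6-point titration, ~60 µM downward; luminescence read.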
# The depositor's hits bear a star; ? = inconclusive; . = no result given; [ ] = remark or other dose. The call rests on the fitted dose curve; in most records, active means well fitted curve in the direction sought with a large enough effect; inconclusive means small, poorly fitted or top-dose-only effect, or another doubt; inactive means no such curve, though single readings can be large; an effect the other way counts as inactive or inconclusive. Potency means the concentration at half of the fitted maximal effect.
SMILES,ELG1 DNA repair,Rab9 prom act,NPC1 promoter act,ELG1 genotoxic,SMN2 splice up,FLuc counter
O=C(CCS(=O)(=O)c1ccccc1)NC1CCCCC1,?,?,25%,15µM*,.,17µM*
COc1ccccc1-c1nnc(Nc2nc3c(OC)cccc3s2)o1,?,3%,-5%,14%,-13%,2.7µM*
CCOc1ccccc1NC(=O)N(C)CCc1c(C)nn(CC)c1C,.,.,.,.,.,-10%
Cc1ccc(S(=O)(=O)N2CCOCC2)cc1C(=O)N(Cc1nnc(-c2ccccc2Cl)o1)C1CC1,10µM*,-3%,-1%,-15%,.,-1%
C/C(=N/OC(=O)c1ccc(C)cc1)c1cccs1,?,2%,-1%,1%,11%,0.076µM*
O=C(Nc1ccc2c(c1)OCCO2)c1cnn(-c2ccccc2)n1,?,2.8µM*,?,?,.,4.8µM*
CCc1cc(C(=O)Nc2ccc(C)cc2Br)cs1,?,?,21%,?,16µM*,5.4µM*
Cc1ccc(NC(=O)Cn2ccn(-c3ccccc3)c(=O)c2=O)cc1,.,.,.,.,.,2%
Cc1ccc(C(=O)c2cn(Cc3cccc(C)c3)c3nc(C)ccc3c2=O)cc1,.,.,.,.,2%,2%
O=C(CNC(=O)c1ccc(-c2ccccc2)cc1)OCc1ccc(Br)cc1,?,28%,16%,11%,3.5µM*,21µM*
O=C(O)c1cccc(-n2c(O)c(C=C3N=c4ccccc4=N3)sc2=S)c1,-30%,-4%,-7%,-9%,.,13µM*
c1nc(N2CCN(Cc3ccc4c(c3)OCO4)CC2)c2[nH]cnc2n1,?,0%,-1%,-7%,-20%,0%
C/C(=N\NC(=O)c1c(Cl)c(C)nn1C)c1ccc(NC(=O)c2ccncc2)cc1,?,-3%,1%,-2%,-57%,4%
Cc1cc(C(=O)N/N=C/c2ccc(N(C)C)o2)cs1,-2%,4%,0%,18%,.,?
CCOc1ccc(CNC(=O)c2cccc(NC(=O)N3CCSc4ncccc43)c2)cc1OC,.,.,.,.,.,-3%
Cc1cc(=O)[nH]c(N/N=C/c2cccs2)n1,?,12%,12%,8%,6%,17µM*
CC(=O)N[C@@H]1CONC1=O,.,.,.,.,-4%[9.22 µM],.
COc1ccc2cc(C3OCCO3)c(Cl)nc2c1,?,2.5µM*,2.5µM*,?,.,12µM*
Cn1cnc2cc(NCc3ccccc3O)ccc21,22%,4%,20%,16%,.,?
Cc1ccc2nc(-c3ccc(NC(=S)NC4CC(C)(C)NC(C)(C)C4)cc3)sc2c1,?,?,?,?,?,11µM*
O=S(=O)(c1ccccc1)N1CCN(c2nnc(-c3ccccc3)c3ccccc23)CC1,23µM*,0%,-3%,-11%,.,6%
COc1cc(/C=C/[N+](=O)[O-])ccc1OC(=O)c1cc2ccccc2oc1=O,?,10%,-18%,?,.,6µM*
CN(C)S(=O)(=O)c1cccc(NC(=O)c2cc(-c3cccs3)nn2-c2cccc(Cl)c2)c1,12µM*,0%,-7%,-2%,-16%,3%
CCOC(=O)c1c(NC(=O)CSc2cn(CCNC(=O)c3ccc(OC)c(OC)c3)c3ccccc23)sc2c1CCCC2,.,.,.,.,1%,-5%
CC(C)OC(=O)c1ccc(NC(=O)c2ccccc2)cc1,?,?,4µM*,17%,13µM*,15µM*
SMILES,ELG1 DNA repair,Rab9 prom act,NPC1 promoter act,ELG1 genotoxic,SMN2 splice up,FLuc counter
CC(C)[C@H](NC(=O)c1ccccc1)C(=O)OCC(=O)NCCc1ccc(F)cc1,6%,1%,-1%,0%,1%,-1%
COCCNC(=S)NC(=O)c1ccc(C(C)(C)C)cc1,?,?,24%,?,?,13µM*
CC(C)C(NS(=O)(=O)c1ccc2c(c1)oc(=O)n2C)C(=O)NCCc1ccc(Cl)cc1 (centres undefined),.,.,.,.,6%,0%
CC(=O)Nc1nnc(COc2ccc(Cl)cc2)s1,?,3.5µM*,3.2µM*,15µM*,11µM*,15µM*
Cc1ccccc1C(=O)Nc1nncs1,?,22%,0%,10%,-7%,2%
O=C(CC(=O)c1ccccc1)Nc1ccc2c(c1)OCCO2,?,1.4µM*,2.5µM*,?,13µM*,6.7µM*
COC(=O)C(NC(=O)CC(C)C)(Nc1nc2c(s1)CCCC2)C(F)(F)F (centres undefined),.,.,.,.,-7%,-5%
CC1CCN(c2nc3ccccc3nc2SCC(=O)Nc2ccccc2C(C)C)CC1,.,.,.,.,4%,-5%
O=C(O)/C=C/c1ccc(OCc2cccc(F)c2)cc1,?,-2%,1%,26%,.,17µM*
COc1ccc(OC)c(NC(=O)c2cc3c(=O)n4cccc(C)c4nc3n2C)c1,.,.,.,.,.,-1%
COc1ccc(CNC(=O)Cn2ncc3c(=O)oc4ccccc4c32)c(OC)c1,.,.,.,.,-2%,-1%
O=S(=O)(c1ccc(Cl)s1)N1CCCc2cccc(O)c21,?,4µM*,?,17%,9%,11µM*
COc1ccc(/C=C2\SC(=O)N(CCNC(=O)C3CSC4(C)CCC(=O)N34)C2=O)cc1 (centres undefined),23%,17%,15%,1%,.,17µM*
CCOC(=O)c1cc(-c2cccc(C(F)(F)F)c2)nc2nc(SC)[nH]c(=O)c12,?,-2%,-2%,-6%,5%,12µM*
CCN(C[C@H]1N[C@@](Cc2ccccc2)(C(=O)OC)[C@H]2C(=O)N(C)C(=O)[C@@H]12)S(=O)(=O)c1ccc(C(F)(F)F)cc1,23µM*,.,.,-6%,.,.
COc1ccc(-c2cc3nc4n(c(=O)c3s2)CCC4)cc1,?,0.5µM*,0.45µM*,0.13µM*,0.63µM*,0.6µM*
COc1cccc(N2CCN(C(=O)c3ccc4ccccc4c3)CC2)c1,16%,1%,-2%,-6%,.,-15%
Cc1ccc(-c2nnc(Nc3cccc(Cl)c3)c3ccccc23)cc1S(=O)(=O)NCC1CCCO1 (centres undefined),.,.,.,.,-1%,-11%
COc1ccccc1NC(=O)C1=C(C)Nc2nnnn2C1c1ccc(C(F)(F)F)cc1 (centres undefined),.,.,.,.,-13%,-11%
CCOC(=O)c1c(Nc2ccccc2OCCOC)n[nH]c1C,21µM*,-1%,2%,-9%,.,7%
COc1ccc(-c2nc3c4ccccc4ccn3c2C=O)cc1,15%,7%,-3%,3%,-4%,-11%
Cc1ccc(OCC(=O)Nc2ccon2)c([N+](=O)[O-])c1,?,3.2µM*,3.2µM*,10µM*,.,8.5µM*

# Compound activity deposited in PubChem by National Center for Advancing Translational Sciences (NCATS).
